# Assay outcomes deposited in PubChem by National Center for Advancing Translational Sciences (NCATS).
# In the library only some 9.4% were active in any assay of this set; here they are far more common.
# AMA1 RON2 block = qHTS for Inhibitors of AMA1-RON; Towards Development of Antimalarial Drug Lead: Primary Screen; Plasmodium falciparum AMA1 (3D7) - RON2 peptide interaction; AlphaScreen AMA1-biotinylated RON2 peptide binding; Potency, µM (titrated, usually from 58.2 µM), without a hit: top-dose activity change, negative = inhibition, usual class: inhibitors; actives 0.2% (n = 360,000); AID 720542, 2013;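 note: 0% = vehicle wells and -100% = peptide control; nearly all actives have a fitted effect of over 45% in size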
#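 AMA1 (3D7) with his tag at 25 nM final met compounds first, then biotinylated RON2 peptide at 25 nM; detection used donor plus acceptor beads, 10 µg/mL apiece, read by AlphaScreen after 30 min at room temperature.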
# SARS PLpro yeast = qHTS of Yeast-based Assay for SARS-CoV PLP. actives 0.19% (n = 330,000). Potency, µM (top dose mostly 32.9 µM), without a hit: top-dose activity, positive = growth rescue, hits mostly activators. S. cerevisiae expressing SARS-CoV PLpro, growth rescue. AID 485353, 2010; calls by dose curve; note: 0% is about no effect; nearly all actives have a fitted effect of over 55% in size
# Pf growth 96h = Primary qHTS for delayed death inhibitors of the malarial parasite plastid, 96 hour incubation. P. falciparum luciferase reporter growth, 96 h. Potency, µM (series often up to 28.7 µM), for inactives: at the highest dose activity change, negative = inhibition, actives largely listed as inhibitors. actives 6.9% (n = 320,000). AID 504834, 2011; note: % is set by controls: 0 for no effect and ±100 for the full control effect
#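 P. falciparum expressing integrated firefly luciferase, in erythrocytes at 2% hematocrit, 0.05% parasitemia, incubated with compounds 96 h at 37 C, 5% CO2. Growth inhibition read as loss of luminescence; two-generation exposure targets delayed-death apicoplast inhibitors.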
# Pf growth 48h = Primary qHTS for delayed death inhibitors of the malarial parasite plastid, 48 hour incubation | P. falciparum luciferase growth in erythrocytes, 48 h | AID 504832, 2011 | actives 5.9% (n = 310,000) | Potency, µM (titrated, usually from 28.7 µM), inactives show at the highest dose activity change, negative = inhibition, most hits filed as inhibitors; note: % is set by controls: 0 for no effect and ±100 for the full control effect
#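 Luciferase-expressing parasites in RBCs, 2% Hct / 0.1% parasitemia final; RPMI 1640 + 0.5% Albumax; 37 C, 5% CO2, one generation; luminescence read-out, lower signal = inhibition.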
# Starred values were filed as active, the others as inactive; ? = inconclusive; . = not tested or not shown; [ ] = dose if it differs, or a comment. Unless noted, calls come from the whole dose curve; as a rule, active = well fitted curve in the direction sought with a large enough effect; inconclusive = small, poorly fitted or top-dose-only effect, or another doubt; inactive = no such curve, though single readings can be large; an effect the other way counts as inactive or inconclusive. Potency is the fitted concentration of half-maximal effect.
SMILES,AMA1 RON2 block,SARS PLpro yeast,Pf growth 96h,Pf growth 48h
CN(C)CCNC(=O)c1ccc2c(c1)NC(=O)c1ccccc1S2,0.3%,0.1%,?,11.7µM*
S=C(NCCc1ccccc1)Nc1ccc(Br)cn1,11.3%,1.9%,8.28µM*,-2.1%
CCOC(=O)Cn1nc(-c2ccc(Cl)cc2)ccc1=O,-3.4%,-0.4%,9.28µM*,12.5%
CC(=O)c1ccc(N2CCN(S(=O)(=O)c3ccc4c(c3)CC(C)N4C(=O)C3CC3)CC2)cc1 (stereo not given),-3.1%,5.9%,?,7.38µM*
COc1ccccc1N1CCN(S(=O)(=O)CCNC(=O)Cc2ccc(F)cc2)CC1,-20.3%,-2.5%,?,?
Cc1ccc(S(=O)(=O)N2CCN(C(=O)COC(=O)c3ccc(Br)o3)CC2)c(C)c1,-2.4%,-10.5%,5.6%,?
Nc1nc(CCl)nc(Nc2cccc3ccccc23)n1,18.2%,0.2%,13.1µM*,?
Cc1nc2ccccc2n1CC(O)Cn1c2ccccc2c2ccccc21 (stereo not given),-0.5%,5.1%,.,11.7µM*
C/C=C/Cn1c(SCCCc2ccccc2)nc2c1c(=O)[nH]c(=O)n2C,-0.7%,-2.7%,0.928µM*,?
COc1cc(C2C(C#N)=C(N)Oc3n[nH]c(-c4cccnc4)c32)cc(Br)c1O (stereo not given),-14.7%,22.8%,-1.4%,18.1%
CCC(C)c1ccc(C2C3=C(Nc4nc(N)[nH]c(=O)c42)c2ccccc2C3=O)cc1 (stereo not given),-0.9%,-0.2%,?,-17.2%
O=C(N/C=C/n1cnc2cc(C(F)(F)F)ccc21)c1ccc(F)cc1,4.5%,.,.,.
CC(=O)Nc1cccc(-c2ccnc3c2CC(C)(C(=O)Nc2ccc4c(c2)OCO4)O3)c1 (stereo not given),-0.6%,.,.,.
COc1ccc(C2=Nc3ccccc3N(C(=O)c3ccc(C)cc3)C2C(=O)NCc2ccccc2)cc1 (stereo not given),5.9%,.,.,.
Cc1nn(-c2ccc(F)cc2)c2nc(N)c(C#N)c(-c3ccc(O)c(O)c3)c12,-23.6%,-0.9%,10.4µM*,10.4µM*
Cn1cc(C(=O)NC2CCCCC2)c(=O)c2cc(S(=O)(=O)N3CCCC3)ccc21,1.8%,-1.5%,8.28µM*,-21.8%
CCOC(=O)N1CCN(C(=O)c2cn(CC)c3ccc(S(=O)(=O)N4CCCCC4)cc3c2=O)CC1,-1.6%,-0.5%,22.6%,-10.8%
COc1ccccc1C(=O)NC(CCSC)C(=O)N1CCC(Cc2ccccc2)CC1 (stereo not given),?,1.0%,?,14.7µM*
CCC(=O)Nc1nc(CC(=O)Nc2ccccc2OC)cs1,-3.7%,-2.5%,-13.0%,-4.0%
COc1cc(NC(=O)CN(C)Cc2cccc(F)c2)c(C)cc1[N+](=O)[O-],-5.7%,-0.2%,20.9%,?
CC(C)=CCc1c(O)ccc2c1OC(c1ccc(O)c(O)c1)CC2=O (stereo not given),-22.1%,0.9%,?,4.1%
CC(=O)N/N=C(\C)CC(=O)Nc1cccc2c1CCCC2,24.4%,0.5%,19.5%,33.2%
COc1ccccc1-c1cc(C(=O)Nc2cc(C)nn2-c2ccccc2)no1,-6.3%,2.4%,?,?
Cc1ccc(S(=O)(=O)NCc2ccccc2)cc1C(=O)N1CCN(c2ccccc2)CC1,51.1%,-4.6%,?,?
Cc1csc(NC(=O)CCSCCc2ccccn2)n1,0.0%,-2.9%,9.28µM*,.
SMILES,AMA1 RON2 block,SARS PLpro yeast,Pf growth 96h,Pf growth 48h
COc1ccc(C(CNC(=O)c2nn(-c3ccccc3)c(=O)c3ccccc23)N2CCOCC2)cc1 (stereo not given),0.0%,6.4%,10.4µM*,-49.3%
CC(C(=O)Nc1cc([N+](=O)[O-])ccc1Cl)N1CCN(c2ccccc2O)CC1 (stereo not given),0.0%[2.32 µM],-7.8%,?,6.57µM*
COc1cc(NC(=S)NCCCN(C)C)c(OC)cc1NC(=O)c1ccco1,-13.3%,-3.6%,23.2%,-1.9%
O=C(CNC(c1ccccc1)c1ccccc1)Nc1ccccc1F,16.8%,-2.4%,?,?
O=c1[nH]c(C2CCN(S(=O)(=O)c3cccc(C(F)(F)F)c3)CC2)nc2c1nnn2Cc1cccc(F)c1,-2.3%,0.2%,?,7.38µM*
O=C(/C=C/c1ccc(Cl)cc1)N1CCN(c2ccc(Cl)cc2[N+](=O)[O-])CC1,?,-23.7%,?,7.2%
CC(=O)N1c2ccc(S(=O)(=O)N3CCC(C(=O)Nc4ccccn4)CC3)cc2CC1C (stereo not given),-0.2%,1.8%,5.86µM*,?
CC1=C(C(=O)OCC(C)C)C(c2ccsc2)C2=C(CCCC2=O)N1 (stereo not given),2.7%,11.5%,8.28µM*,13.1µM*
O=C(N=Nc1c(O)n(Cc2ccccc2)c2ccccc12)c1ccncc1,?,-1.1%,13.1µM*,11.7µM*
COc1cccc(C(C(=O)NCc2ccccc2)N2CCN(c3ccccc3F)CC2)c1OC (stereo not given),-12.2%,.,.,.
CC(=O)N1CCc2c(sc3c2c(=O)n(-c2ccccc2)c(=O)n3CC(=O)NCC2CCCO2)C1 (stereo not given),6.5%,-4.2%,?,3.5%
Cc1ccc(Cl)cc1NS(=O)(=O)c1ccccc1,7.0%,.,.,.
Cc1ccc(C(C)C)c(OCC(O)CN(C)Cc2ccccc2)c1 (stereo not given),-17.3%,-1.5%,2.08µM*,.
Cc1nn(-c2ccc(F)cc2)c2nc(N)c(C#N)c(-c3cccs3)c12,32.5%,-3.9%,?,?
COc1ccc(CNC(C)C23CC4CC(CC(C4)C2)C3)c(OC)c1OC (stereo not given),-5.6%,-1.1%,9.28µM*,11.7µM*
C/C(=N\OCC(=O)Nn1c(C)nc2ccccc2c1=O)c1ccccc1,2.0%,12.4%,?,-13.8%
CCOC(=O)c1sc2nc3c(SCC(=O)O)cc(C(=O)c4cc(F)ccc4O)cn3c(=O)c2c1C,-6.3%,6.0%,31.3%,-4.0%
O=C(NCC(c1cccs1)N1CCOCC1)c1cc(F)cc(F)c1 (stereo not given),8.6%,.,.,.
O=S(=O)(c1ccc2nc(-c3ccco3)c(-c3ccco3)nc2c1)N1CCOCC1,-29.5%,8.0%,-0.5%,11.7µM*
CCn1ccnc1CN1CCCC(CO)(Cc2cccc(OC)c2)C1 (stereo not given),51.8%,-0.2%,?,-4.5%
COc1ccc(CCNC(=O)Cn2c(=O)[nH]c3ccsc3c2=O)cc1OC,2.3%,2.3%,6.0%,11.7µM*
CCNC(=S)N1CCN(C(c2ccccc2)c2ccccc2)CC1,-6.8%,-0.8%,8.28µM*,13.1µM*
CC(OC(=O)c1cccnc1Cl)C(=O)Nc1ccc2c(c1)OCO2 (stereo not given),-5.7%,3.6%,.,.
COCCN1C(=O)C(=O)/C(=C(/O)c2ccc(OC(C)C)cc2)C1c1cccnc1 (stereo not given),-9.6%,4.6%,14.7µM*,4.9%
Cc1cc(C)c2nc(SCc3ccc([N+](=O)[O-])cc3)nc(C)c2c1,-7.1%,2.7%,13.1µM*,-22.5%
